# Measured values published in PubChem BioAssay (NCI).
# The panel holds about 83,000 compounds, 20% with a hit somewhere; the sample as a whole holds those more often.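 Each cell line was grown in a 96-well plate and treated with one concentration of compound for 48 hours. Values below 10 were considered active.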 Unmarked numbers belong to inactive results. The source made the active and inactive calls.
# Tested on: RXF 393 renal
# Assay: NCI-60 one-dose screen, 48 h (100 = growth as untreated, 0 = no growth, -100 = all killed)
# Conditions: 10 µM unless noted
row,SMILES,growth
1,COC(=O)[C@@H]1CCCN1C(=O)[C@H]1CCCN1C(=O)[C@@H](Cc1c[nH]c2ccccc12)NC(=S)Nc1cc(C(F)(F)F)cc(C(F)(F)F)c1,48.5%
2,Cc1ccc(F)cc1NC(=O)c1cc(Cl)ccc1Nc1ccccc1,68.3%
3,CC1=C(C(=O)OCC2CCN(C(=O)OC(C)(C)C)CC2)[C@@H](c2cccc(C#N)c2)C2=C(CC(C)(C)CC2=O)N1,71%
4,CCCCCCc1cc2cc(-c3csc(/C=C/c4ccccc4)n3)c(=O)oc2cc1O,-9.75% (active)
5,COc1ccc(Br)c(/C=C2\SC(=Nc3ccc(O)cc3)NC2=O)c1,83.7%
6,COc1ccc(Cn2c(Br)c3c(c2Br)-c2nc(N)sc2CC3)cc1,16.3%
7,COC(=O)c1cc2c(n1Cc1ccccc1)-c1oncc1CCC2,73.7%
8,CCOC(=O)c1sc(-c2ccc(OS(=O)(=O)c3ccccc3[N+](=O)[O-])c(C=O)c2)nc1C,108%
9,Clc1ncccc1Nc1ccc2nnc(-c3ccncc3)n2n1,114%
10,O=C1NC(=O)C(=Cc2cn(Cc3cn(Cc4ccc(Cl)cc4Cl)nn3)c3ccccc23)C(=O)N1,85.2%
11,CCCCCCn1c(=N)n(CC(O)COc2cccc(C)c2)c2ccccc21 (stereo not drawn),-95.1% (active)
12,O=C(Nc1ncc(Cc2cccc(C(F)(F)F)c2)s1)C1COc2ccccc2O1 (stereo not drawn),79%
13,CN1C(=O)N(C)C2C1NN=c1s/c(=C\c3ccc([N+](=O)[O-])cc3)c(=O)n12 (stereo not drawn),78.6%
